The source of these data is PubChem BioAssay (Tox21).

SMILES strings stand for the structures. Unmarked numbers belong to inactive results. Inconclusive results are not listed. Activity calls are given as the source filed them. Unless noted, calls follow the shape of the dose curve; as a rule, active = well fitted curve in the direction sought with a large enough effect in the repeat runs; inconclusive = weak or mixed curves; inactive = no such curve, though single readings can be large; an effect the other way counts as inactive or inconclusive.

Assay [1] addresses Progesterone receptor (Homo sapiens) (UniProt P06401). Description: qHTS assay to identify small molecule agonists of the progesterone receptor (PR) signaling pathway (AID 1346784; calls by dose curve; also: nearly all actives have a fitted effect of over 30% in size; also: potency is read from the fitted curve at half-maximal effect). In a few lines:
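The screen uses PR-UAS-bla HEK 293T cells in charcoal-stripped serum (2%). Compounds are applied for 16 hr at 37C after a 6 hr pre-incubation, and reporter activity is detected with a FRET beta-lactamase substrate after 2 hr at room temperature.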
(qHTS replaces the single test concentration by a dilution series.)

The target is the same in assay [2]. Description: qHTS assay to identify small molecule antagonists of the progesterone receptor (PR) signaling pathway (AID 1346795; active = well fitted inhibition curve with a large enough effect in the signal ratio in the repeat runs, not every such curve was filed as active; the % refers to the signal ratio; also: potency is read from the fitted curve at half-maximal effect). In a few lines:
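After 6 hr plating at 37C in 2% stripped-serum medium, PR-UAS-bla HEK293T cells got compounds, then 1 nM R5020. Sixteen hours later, LiveBLAzer substrate was applied for 2 hr at room temperature and fluorescence was recorded.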

Assay [3] is described as follows: qHTS assay to identify small molecule antagonists of the TGF-beta/Smad signaling pathway - cell viability counter screen (AID 1346824). Also: nearly all actives have a fitted effect of over 50% in size. In a few lines:
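Cytotoxicity counter-screen run in the same wells as the beta-lactamase Smad reporter read: CellTiter-Glo luminescence after 30 min at room temperature. HEK 293T SBE-bla cells had 5 hr compound exposure at 37 C with TGF-beta1 (0.25 ng/mL stock).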

Assay [4] can be described thus: qHTS assay to identify small molecule agonists of the TGF-beta/Smad signaling pathway - cell viability counter screen (AID 1346829). Also: top concentration of the series differs between compounds; nearly all actives have a fitted effect of over 45% in size. In a few lines: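 Luminescence from CellTiter-Glo, read after a 30 min room-temperature incubation, gives cell viability of SBE-bla HEK 293T cells treated 5 hr with compounds at 37 C.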
The nature of assay [5]: qHTS assay to identify small molecule agonists of the TGF-beta/Smad signaling pathway (AID 1346859; active = well fitted activation curve with a large enough effect in the signal ratio in the repeat runs, not every such curve was filed as active; the % refers to the signal ratio; also: series mostly up to about 77 µM). In a few lines:
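Dual-wavelength fluorescence (460/530 nm emission) quantified beta-lactamase expression under the Smad binding element in HEK 293T cells following 5 hr compound treatment at 37 C.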

In assay [6] the target is Thyrotropin-releasing hormone receptor (Homo sapiens) (UniProt P34981). The assay can be described thus: qHTS assay to identify small molecule antagonists of the thyrotropin-releasing hormone receptor (TRHR) signaling pathway (AID 1346877; active = well fitted inhibition curve with a large enough effect in the repeat runs, not every such curve was filed as active; also: series mostly up to about 51 µM). In a few lines: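 TRHR-expressing HEK293 cells were seeded, cultured 18 h at 37 °C, then loaded with calcium dye for 2 h. Compounds were pre-incubated 5 min at room temperature before 1 nM TRH (final) was added, and kinetic fluorescence was recorded for 3 min.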
Thyrotropin-releasing hormone receptor (Homo sapiens), sequence (P34981 whole entry, looked up): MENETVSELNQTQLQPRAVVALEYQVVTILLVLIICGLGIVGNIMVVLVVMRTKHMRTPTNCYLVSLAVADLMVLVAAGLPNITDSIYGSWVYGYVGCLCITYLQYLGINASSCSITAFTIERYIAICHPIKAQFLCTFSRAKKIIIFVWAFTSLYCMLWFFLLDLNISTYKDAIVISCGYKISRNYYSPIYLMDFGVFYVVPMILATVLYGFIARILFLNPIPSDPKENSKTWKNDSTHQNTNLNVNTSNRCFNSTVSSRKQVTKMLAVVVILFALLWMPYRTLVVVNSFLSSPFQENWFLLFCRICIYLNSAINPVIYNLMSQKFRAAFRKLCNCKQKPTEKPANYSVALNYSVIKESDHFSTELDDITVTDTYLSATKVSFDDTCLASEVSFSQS

The target is the same in assay [7]. Description: qHTS assay to identify small molecule agonists of the thyrotropin-releasing hormone receptor (TRHR) signaling pathway (AID 1346891; calls by dose curve; also: series mostly up to about 58 µM). In a few lines: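 Kinetic fluorescence (3 min, 1 s intervals) reported intracellular calcium after compound transfer onto TRHR-Hek293 cells pre-loaded with dye for 2 h at 37 °C.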
The nature of assay [8]: Human pregnane X receptor (PXR) small molecule agonists, qHTS cell viability counter screen (AID 1346977). Also: nearly all actives have a fitted effect of over 50% in size. Also: potency is read from the fitted curve at half-maximal effect. In a few lines: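 HepG2 cells stably carrying the PXR-Luc reporter are cultured with 5% charcoal-stripped FBS and treated with compounds for 24hr. CellTiter-Fluor is added at 23hr and fluorescence is read after 1hr.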
A short description of assay [9]: qHTS assay to identify small molecule agonists of the progesterone receptor (PR) signaling pathway - cell viability counter screen (AID 1346799; calls by dose curve; also: nearly all actives have a fitted effect of over 45% in size; also: potency is read from the fitted curve at half-maximal effect). In a few lines: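 Viability was scored by ATP luminescence (CellTiter-Glo, 30 min, room temperature) in the same wells used for the reporter readout, after 16 hr compound exposure of PR-UAS-bla HEK293T cells.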
Assay [10] is described as follows: qHTS assay to identify small molecule antagonists of the progesterone receptor (PR) signaling pathway - cell viability counter screen (AID 1346798). Also: series mostly up to about 92 µM; nearly all actives have a fitted effect of over 50% in size. In a few lines: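 Viability was determined by ATP-based luminescence (CellTiter-Glo) in PR-UAS-bla HEK293T cells cultured in 2% charcoal-stripped serum and incubated 16 hr with compounds under R5020 stimulation.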
% is scaled to controls: 0 for no effect and ±100 for the full control effect.

Progesterone receptor (Homo sapiens), sequence (P06401 whole entry, looked up): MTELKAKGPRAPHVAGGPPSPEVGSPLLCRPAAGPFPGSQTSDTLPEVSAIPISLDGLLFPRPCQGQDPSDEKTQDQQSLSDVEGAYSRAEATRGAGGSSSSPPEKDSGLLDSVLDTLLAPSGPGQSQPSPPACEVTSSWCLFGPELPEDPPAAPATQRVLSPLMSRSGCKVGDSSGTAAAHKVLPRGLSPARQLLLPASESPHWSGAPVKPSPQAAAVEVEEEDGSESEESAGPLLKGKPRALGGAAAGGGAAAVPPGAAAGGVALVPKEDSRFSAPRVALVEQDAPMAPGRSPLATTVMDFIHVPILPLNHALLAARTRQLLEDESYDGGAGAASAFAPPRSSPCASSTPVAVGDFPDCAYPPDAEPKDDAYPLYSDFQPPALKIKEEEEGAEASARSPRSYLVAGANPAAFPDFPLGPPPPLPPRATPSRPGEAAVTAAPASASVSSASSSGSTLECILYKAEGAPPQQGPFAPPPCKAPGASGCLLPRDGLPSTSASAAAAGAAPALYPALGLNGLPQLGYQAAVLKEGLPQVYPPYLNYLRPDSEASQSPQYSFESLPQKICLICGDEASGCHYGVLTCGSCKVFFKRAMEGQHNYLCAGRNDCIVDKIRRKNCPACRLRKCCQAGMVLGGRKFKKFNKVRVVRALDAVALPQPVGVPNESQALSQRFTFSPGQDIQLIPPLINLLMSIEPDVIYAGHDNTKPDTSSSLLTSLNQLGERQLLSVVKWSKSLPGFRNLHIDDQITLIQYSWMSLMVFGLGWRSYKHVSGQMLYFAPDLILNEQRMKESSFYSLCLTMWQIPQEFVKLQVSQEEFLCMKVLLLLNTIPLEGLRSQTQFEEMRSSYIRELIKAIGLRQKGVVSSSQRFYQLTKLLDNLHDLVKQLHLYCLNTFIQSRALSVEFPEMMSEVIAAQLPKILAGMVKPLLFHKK

Regarding `CCCCc1ccc2nc(NC(=O)OC)[nH]c2c1`, the Potency result in assay [1], in assay [7] and in assay [8] was “inactive” each time. Besides, the Potency in [2] is 4.22 µM (active). For the same compound, the call in assay [3], in assay [4], in assay [5] and in [6] was inactive.
For the compound `CCN(CC)C(=O)N(CC)CC`, the Potency entry in assay [1], in assay [2], in assay [9] and in [8] was “inactive” each time. Moreover, the compound was called inactive in [3], in assay [4] and in assay [5].
On to `CCN(CCCc1ccccc1)CCCc1ccccc1`, for which the Potency result in [1], in assay [2] and in assay [7] was “inactive” throughout. Further, the outcome in assay [3], in [4] and in [6] was inactive.
On to `FC(F)(F)C(Cl)(Cl)Cl`, for which the Potency entry in [1], in assay [2], in assay [7] and in assay [8] was “inactive” throughout. The compound was classed as inactive in [3], in [4], in [5] and in [6].
Take `CCOc1ccc(OCC)c(Cl)c1`: the Potency result in assay [1], in [10], in [9], in assay [7] and in [8] was “inactive” in each case. Also, the result in assay [3], in [4], in [5] and in assay [6] was inactive.
Take `CC1=C2[C@H](/C=C(\C)C(=O)O)CC[C@@H](C)[C@H]2CC1`: the Potency result in assay [1], in assay [10], in assay [9], in [7] and in assay [8] was “inactive” each time. For the same compound, the call in assay [3], in assay [4] and in assay [6] was inactive.
Take `CCCCCCCCCCCCOCCOS(=O)(=O)O`: the Potency result in [1], in assay [10] and in assay [8] was “inactive” each time. The Potency in [9] is 27.3 µM (active). Further, the outcome in [3], in [4] and in assay [5] was inactive.
Turning to `Cc1cc2nc(N)sc2cc1C`, the Potency entry in assay [1], in assay [10], in [9] and in [8] was “inactive” throughout. Further, the compound was called inactive in assay [3], in [4] and in [5].
In the case of `C=C(C)C(=O)OCCOP(=O)(O)O`, the Potency entry in assay [1], in [2], in assay [7] and in assay [8] was “inactive” each time. The compound was called inactive in [3], in assay [4], in [5] and in assay [6].
Take `CCC(=O)c1ccc2c(c1)N(CCCN(C)C)c1ccccc1S2`: the Potency result in assay [1], in assay [10], in [9] and in assay [7] was “inactive” in each case. Besides, the call in [3], in [4], in [5] and in assay [6] was inactive.
With `CC(C)CC(=O)OCc1ccccc1`, the Potency entry in assay [1], in assay [10], in [9] and in assay [7] was “inactive” each time. Further, the result in [3], in [4], in assay [5] and in assay [6] was inactive.
Regarding `Cc1nc(N)nc(N)c1-c1ccc(Cl)c(Cl)c1`, the Potency entry in assay [1], in assay [10], in [9] and in [7] was “inactive” throughout. The outcome in [5] and in assay [6] was inactive.
On to `Cc1c(-c2ccccc2)oc2c(C(=O)OCCN3CCCCC3)cccc2c1=O`, for which the Potency result in [1], in assay [10], in [9] and in assay [7] was “inactive” in each case. Moreover, the result in assay [3] and in [6] was inactive.
Regarding `CC(C)NC[C@@H](O)COc1cccc2ccccc12`, the Potency entry in [1], in [2] and in assay [7] was “inactive” in each case. Moreover, the result in assay [3], in [4], in [5] and in [6] was inactive.
On to `C[C@]12CCC(=O)C=C1CC[C@@H]1[C@@H]2CC[C@@]2(C)[C@H]1CC[C@]2(O)C(=O)CO`, for which the Potency in assay [1] is 8.41 µM (active). For the same compound, the Potency entry in [10], in assay [7] and in [8] was “inactive” each time. Moreover, the outcome in assay [3], in assay [4], in assay [5] and in assay [6] was inactive.
With `O=Cc1ccc(F)c(Br)c1`, the Potency result in [1], in assay [2], in assay [7] and in assay [8] was “inactive” in each case. Besides, the compound was classed as inactive in assay [3], in assay [5] and in assay [6].
Regarding `CCCCCCOc1ccc(N)cc1`, the Potency entry in assay [1], in [10], in assay [9] and in assay [8] was “inactive” throughout. Moreover, the compound was classed as inactive in assay [3], in assay [4] and in [5].
For the compound `CN1CCN(c2c(F)cc3c(=O)c(C(=O)O)cn(CCF)c3c2F)CC1`, the Potency result in assay [1], in assay [10], in assay [9], in assay [7] and in [8] was “inactive” in each case. The call in [3], in assay [5] and in assay [6] was inactive.
`Cc1ccccc1C(=O)Nc1ccc(C(=O)N2CCCC(O)c3cc(Cl)ccc32)c(C)c1` (centres undefined): the Potency result in [1], in [10] and in assay [7] was “inactive” each time. The outcome in assay [3], in assay [4], in assay [5] and in assay [6] was inactive.
On to `NC(Cc1ccc(F)cc1)C(=O)O` (centres undefined), for which the activation in assay [1] was 0.365% [at 8.39 µM]; in assay [5], -0.692% [at 6.97 µM]; in [7] it was 0.148% [at 5.23 µM]. Moreover, the activity change, negative = cytotoxicity in assay [10] is -3.28% [at 8.39 µM]; in assay [9], 1.93% [at 8.39 µM]; in [4], 4.18% [at 6.97 µM]. For the same compound, the viability change, negative = cytotoxic in assay [3] is 18.5% [at 6.97 µM]. Moreover, in assay [6], the activity, negative = inhibition was -1.45% [at 4.65 µM].
Turning to `O=C(O)c1cccc(Cl)c1Cl`, the Potency result in assay [10], in [9] and in [8] was “inactive” each time. Further, the outcome in assay [3], in assay [4] and in assay [5] was inactive.
As for `CCCCOc1cc(C(=O)NCCN(CC)CC)c2ccccc2n1`, the Potency result in assay [1] and in assay [7] was “inactive” throughout. Moreover, the outcome in assay [3], in assay [4], in [5] and in [6] was inactive. Also, the Potency in [8] was 21.1 µM (active).
Turning to `CN1CCN(c2c(F)cc3c(=O)c(C(=O)O)cn4c3c2SCC4)CC1`, the Potency entry in [2], in [10], in assay [9], in assay [7] and in [8] was “inactive” each time. For the same compound, the result in assay [3], in assay [4], in [5] and in assay [6] was inactive.
Turning to `CO[Si](C)(C)OC`, the Potency entry in [1], in assay [9], in assay [7] and in assay [8] was “inactive” in each case. Further, the compound was called inactive in assay [4], in assay [5] and in [6].
As to `CCCCCCC`, the Potency result in assay [1] and in assay [7] was “inactive” throughout. The call in [3], in assay [4], in [5] and in assay [6] was inactive.
For `COc1ccc(Nc2ccc(OC)cc2)cc1`, the Potency result in assay [1], in assay [9] and in [7] was “inactive” in each case. Also, the result in assay [3], in assay [5] and in assay [6] was inactive.
Consider `C=CCCC=C`, for which the Potency in [1] was 19.9 µM (active). Moreover, the Potency result in [10], in assay [7] and in assay [8] was “inactive” in each case. Moreover, the compound was classed as inactive in [3], in [5] and in assay [6].
Consider `Clc1cccc(-c2cc(Cl)cc(Cl)c2)c1`, for which the Potency result in [1], in [10], in assay [7] and in [8] was “inactive” throughout. Further, the compound was classed as inactive in [3], in assay [4], in assay [5] and in [6].
